# “And” between values parts separate entries of the source, which are not always exact repeats. Equal values may be shown once. Records with an inconclusive call do not appear. The source made the active and inactive calls. How the source made its calls, unless noted: active means hit-call score of the fitted dose curve at least 0.9, where 1 is the maximum; inactive means score below 0.9.
# Legend:
# [1] = read-out: E-selectin (Homo sapiens) (UniProt P16581); assay: BSK_SAg_Eselectin: BioMAP Diversity Plus: SAg Assay for Eselectin Biomarker Activity (AID 2283091); conditions: primary human HUVEC with PBMC; actives raise or lower the signal
# Procedure, shortened: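 Endpoint values derive from bidirectional fitting relative to DMSO, using ELISA-measured E-selectin in a human vascular co-culture (umbilical vein endothelium plus PBMC) sampled 24 h after dosing.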
# [2] = read-out: Monokine induced gamma interferon (MIG), CXCL9 (gene 4283); assay: BSK_SAg_MIG: BioMAP Diversity Plus: SAg Assay for Monokine induced gamma interferon (MIG) Biomarker Activity (AID 2283092); conditions: primary human HUVEC with PBMC; actives raise or lower the signal
# Procedure, shortened: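 Endothelial cells and PBMC were co-cultured, exposed to test chemicals, and sampled 24 h later. MIG was measured by ELISA, and responses were fitted in both directions relative to DMSO.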
# [3] = BSK_SAg_PBMCCytotoxicity: PBMC Cytotoxicity Assessment in the BioMAP Diversity Plus: SAg Assay (AID 2283093); conditions: primary human HUVEC with PBMC;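 further: PBMC viability measured as Alamar Blue reduction fluorescence at 546/580 nm; fitted both ways against DMSO so a hit may be loss or gain of signal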;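 on AC50: PBMC superantigen activated with SEB plus TSST-1 one hour after compound addition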
# Procedure, shortened: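 Compound added to 75,000 PBMC/well for 1 h; SEB and TSST-1 then added at 20 ng/mL final each; 90 h incubation; Alamar Blue 6 h; read 546/580 nm ex/em. Activity fitted bidirectionally relative to DMSO baseline.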
# [4] = BSK_SAg_SRB: Viability Assessment in the BioMAP Diversity Plus: SAg Assay (AID 2283096); conditions: primary human HUVEC with PBMC;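 further: cells read one day after compound addition; hits may be either gain or loss of signal compared with DMSO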
# Procedure, shortened: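 Total protein by sulforhodamine B staining, 24 h after dosing, in HUVEC–PBMC co-culture; DMSO-referenced bidirectional fitting.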
# [5] = read-out: Interleukin-8 (IL8), CXCL8 (gene 3576); assay: BSK_SAg_IL8: BioMAP Diversity Plus: SAg Assay for Interleukin-8 (IL8) Biomarker Activity (AID 2283094); conditions: primary human HUVEC with PBMC; actives raise or lower the signal
# Procedure, shortened: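 ELISA read-out of IL-8 in a primary human vascular co-culture (umbilical vein endothelium plus PBMC), taken 24 h after compound addition. Values derive from bidirectional fits against DMSO negative controls.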
# [6] = BSK_SAg_Proliferation: Cell Proliferation Assessment in the BioMAP Diversity Plus: SAg Assay (AID 2283095); conditions: primary human HUVEC with PBMC;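 further: relative cell number as total protein by SRB absorbance in sub-confluent culture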
# Procedure, shortened: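 Cells (endothelium plus PBMC, human primary) were dosed with chemical, cultured 96 h, fixed in 10% TCA and stained with 0.1% SRB. Absorbance at 560 nm gave relative protein, fitted bidirectionally relative to DMSO.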
# [7] = biological target: Cytochrome P450 2C19 (Homo sapiens) (UniProt P33261); assay: NVS_ADME_hCYP2C19: NovaScreen (NVS) CYP450-related Enzyme Activity (ADME) Assay for human CYP2C19 (AID 2283113; active means hit-call score of the fitted dose curve at least 0.9, where 1 is the maximum;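 on AC50: potency for inhibition seen as loss of fluorescent signal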)
# Procedure, shortened: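 Biochemical CYP2C19 inhibition screen: insect-cell recombinant protein plus fluorescent substrate, 1 h, fluorescence intensity. Acetonitrile defined baseline activity. Single 10 uM concentration in duplicate, with concentration-response follow-up for actives.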
# [8] = biological target: human Matrix Metalloproteinase-9 (MMP9), MMP9 (gene 4318) (UniProt P14780); assay: NVS_ENZ_hMMP9: NovaScreen (NVS) Enzymatic Assay for human Matrix Metalloproteinase-9 (MMP9) (AID 2283190; active means hit-call score of the fitted dose curve at least 0.9, where 1 is the maximum;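 further: cell-free recombinant MMP9 protease activity read by fluorescent substrate signal; active means inhibition seen as loss of fluorescence signal versus DMSO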)
# Procedure, shortened: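 Extracted enzyme, fluorescent substrate, 1 h post-dose read. Single conc 25 uM in duplicate, then concentration series for actives. Activity = signal loss relative to DMSO negative control.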
# [9] = biological target: human Ephrin type-A Receptor 1 (EphA1), EPHA1 (gene 2041) (UniProt P21709); assay: NVS_ENZ_hEphA1: NovaScreen (NVS) Enzymatic Assay for human Ephrin type-A Receptor 1 (EphA1) (AID 2283158; active means hit-call score of the fitted dose curve at least 0.9, where 1 is the maximum;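 further: activity is signal loss versus DMSO meaning EphA1 kinase inhibition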)
# Procedure, shortened: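 Here the EphA1 protein is recombinant and the substrate fluorescent, with electrophoretic separation before fluorescence detection at 1 hour. Signal loss against DMSO defines activity; plate controls included; follow-up concentration series reach 50 uM.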
# [10] = biological target: human Phosphodiesterase 10 (PDE10), PDE10A (gene 10846) (UniProt Q9Y233); assay: NVS_ENZ_hPDE10: NovaScreen (NVS) Enzymatic Assay for human Phosphodiesterase 10 (PDE10) (AID 2283195; active means hit-call score of the fitted dose curve at least 0.9, where 1 is the maximum)
# Procedure, shortened: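 PDE10A, cell-free; 1 h incubation; fluorescence intensity + electrophoretic mobility shift separating substrate/product; DMSO = baseline; 25 uM duplicate primary, CRC up to 50 uM.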
# [11] = biological target: human Phosphoinositide 3-kinase alpha (PI3Ka), PIK3CA (gene 5290) (UniProt P42336); assay: NVS_ENZ_hPI3Ka: NovaScreen (NVS) Enzymatic Assay for human Phosphoinositide 3-kinase alpha (PI3Ka) (AID 2283196; active means hit-call score of the fitted dose curve at least 0.9, where 1 is the maximum)
# Procedure, shortened: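 Fluorescence/mobility-shift readout of substrate conversion by recombinant enzyme, 1 h post-dosing. Primary screen in duplicate at 25 uM; actives (e.g. ≥30% inhibition) retested in singleton concentration-response, top concentration 50 uM.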
# [12] = biological target: human Beta-secretase (BACE), BACE1 (gene 23621) (UniProt P56817); assay: NVS_ENZ_hBACE: NovaScreen (NVS) Enzymatic Assay for human Beta-secretase (BACE) (AID 2283140; active means hit-call score of the fitted dose curve at least 0.9, where 1 is the maximum;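 further: hits are inhibitors that reduce fluorescent substrate signal versus DMSO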)
# Procedure, shortened: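 Compounds were first tested in duplicate at 25 uM, then actives in concentration series, against recombinant BACE1 from SF9 cells. Enzyme activity was measured by fluorescence intensity 1 hour after dosing, with DMSO as negative control.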
# [13] = biological target: human Protein Tyrosine Phosphatase Non-receptor Type 6 (PTPN6), PTPN6 (gene 5777) (UniProt P29350); assay: NVS_ENZ_hPTPN6: NovaScreen (NVS) Enzymatic Assay for human Protein Tyrosine Phosphatase Non-receptor Type 6 (PTPN6) (AID 2283210; active means hit-call score of the fitted dose curve at least 0.9, where 1 is the maximum)
# Procedure, shortened: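 Cell-free assay with recombinant PTPN6 expressed in SF9 cells, fluorescent substrate, product separated from substrate by electrophoretic mobility shift; read 1.33 hours after dosing. Primary screen in duplicate at 25 uM, actives retested in concentration series; DMSO baseline.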
# [14] = biological target: human CYP2C9, CYP2C9 (gene 1559) (UniProt P11712); assay: NVS_ADME_hCYP2C9: NovaScreen (NVS) CYP450-related Enzyme Activity (ADME) Assay for human CYP2C9 (AID 2283108; active means hit-call score of the fitted dose curve at least 0.9, where 1 is the maximum)
# Procedure, shortened: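 Fluorescence readout of CYP2C9 activity (SF9-expressed human enzyme) at 0.75 h. The primary screen used 10 uM in duplicate, with concentration-response follow-up for actives; acetonitrile was the negative control.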
# [15] = biological target: Cytochrome P450 3A4 (Homo sapiens) (UniProt P08684); assay: NVS_ADME_hCYP3A4: NovaScreen (NVS) CYP450-related Enzyme Activity (ADME) Assay for human CYP3A4 (AID 2283110; active means hit-call score of the fitted dose curve at least 0.9, where 1 is the maximum)
# Procedure, shortened: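 Compounds were first screened in duplicate at 10 uM against recombinant CYP3A4 produced in insect cells, then actives were run in concentration series. Enzyme activity was measured by fluorescence after 0.33 hour, with acetonitrile as baseline.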
# Chain of E-selectin (Homo sapiens) (P16581 whole entry, looked up): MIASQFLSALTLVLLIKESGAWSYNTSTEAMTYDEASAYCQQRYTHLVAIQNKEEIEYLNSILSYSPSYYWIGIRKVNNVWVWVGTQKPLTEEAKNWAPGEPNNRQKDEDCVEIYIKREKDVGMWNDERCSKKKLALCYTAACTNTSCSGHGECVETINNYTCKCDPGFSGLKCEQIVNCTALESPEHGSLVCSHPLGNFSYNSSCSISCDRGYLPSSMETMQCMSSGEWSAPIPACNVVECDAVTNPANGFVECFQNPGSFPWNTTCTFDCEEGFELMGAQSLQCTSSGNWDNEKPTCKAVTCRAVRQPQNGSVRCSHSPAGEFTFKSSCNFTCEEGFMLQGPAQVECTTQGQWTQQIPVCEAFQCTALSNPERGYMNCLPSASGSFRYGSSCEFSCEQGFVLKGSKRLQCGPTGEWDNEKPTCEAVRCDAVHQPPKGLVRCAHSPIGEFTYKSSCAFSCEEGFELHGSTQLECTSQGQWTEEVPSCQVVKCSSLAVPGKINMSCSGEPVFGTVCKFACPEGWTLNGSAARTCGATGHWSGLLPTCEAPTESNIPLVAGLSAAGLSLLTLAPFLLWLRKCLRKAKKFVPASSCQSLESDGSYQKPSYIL
# Chain of human Phosphodiesterase 10 (PDE10), PDE10A (gene 10846) (Q9Y233 whole entry, looked up): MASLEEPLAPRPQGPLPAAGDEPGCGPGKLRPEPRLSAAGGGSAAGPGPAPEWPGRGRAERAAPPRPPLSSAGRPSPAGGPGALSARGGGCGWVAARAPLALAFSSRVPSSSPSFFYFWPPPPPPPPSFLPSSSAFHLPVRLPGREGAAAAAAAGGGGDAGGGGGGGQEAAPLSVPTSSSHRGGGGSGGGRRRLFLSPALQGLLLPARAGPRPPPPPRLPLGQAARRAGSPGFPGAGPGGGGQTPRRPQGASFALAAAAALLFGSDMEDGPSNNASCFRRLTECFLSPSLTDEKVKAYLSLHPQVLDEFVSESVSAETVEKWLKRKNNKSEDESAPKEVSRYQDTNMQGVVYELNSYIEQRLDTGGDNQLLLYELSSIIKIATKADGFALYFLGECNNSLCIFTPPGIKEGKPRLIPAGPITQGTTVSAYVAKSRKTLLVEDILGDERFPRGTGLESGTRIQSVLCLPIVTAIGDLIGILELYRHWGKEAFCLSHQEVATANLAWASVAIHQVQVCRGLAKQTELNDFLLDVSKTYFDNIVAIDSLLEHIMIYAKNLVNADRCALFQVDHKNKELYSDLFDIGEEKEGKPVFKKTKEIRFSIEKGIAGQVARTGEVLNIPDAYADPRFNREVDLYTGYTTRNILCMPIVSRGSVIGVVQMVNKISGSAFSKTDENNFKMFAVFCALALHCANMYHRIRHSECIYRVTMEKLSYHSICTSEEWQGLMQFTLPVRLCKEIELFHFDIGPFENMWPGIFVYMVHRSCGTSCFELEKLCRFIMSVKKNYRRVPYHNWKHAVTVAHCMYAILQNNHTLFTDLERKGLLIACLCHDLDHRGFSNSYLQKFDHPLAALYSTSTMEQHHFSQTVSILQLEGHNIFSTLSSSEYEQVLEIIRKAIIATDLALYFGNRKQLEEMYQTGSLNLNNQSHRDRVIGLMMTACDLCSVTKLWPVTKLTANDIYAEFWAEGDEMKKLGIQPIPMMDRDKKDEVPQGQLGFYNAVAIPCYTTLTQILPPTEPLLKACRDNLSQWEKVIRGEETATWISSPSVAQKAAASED
# Chain of human Ephrin type-A Receptor 1 (EphA1), EPHA1 (gene 2041) (P21709 whole entry, looked up): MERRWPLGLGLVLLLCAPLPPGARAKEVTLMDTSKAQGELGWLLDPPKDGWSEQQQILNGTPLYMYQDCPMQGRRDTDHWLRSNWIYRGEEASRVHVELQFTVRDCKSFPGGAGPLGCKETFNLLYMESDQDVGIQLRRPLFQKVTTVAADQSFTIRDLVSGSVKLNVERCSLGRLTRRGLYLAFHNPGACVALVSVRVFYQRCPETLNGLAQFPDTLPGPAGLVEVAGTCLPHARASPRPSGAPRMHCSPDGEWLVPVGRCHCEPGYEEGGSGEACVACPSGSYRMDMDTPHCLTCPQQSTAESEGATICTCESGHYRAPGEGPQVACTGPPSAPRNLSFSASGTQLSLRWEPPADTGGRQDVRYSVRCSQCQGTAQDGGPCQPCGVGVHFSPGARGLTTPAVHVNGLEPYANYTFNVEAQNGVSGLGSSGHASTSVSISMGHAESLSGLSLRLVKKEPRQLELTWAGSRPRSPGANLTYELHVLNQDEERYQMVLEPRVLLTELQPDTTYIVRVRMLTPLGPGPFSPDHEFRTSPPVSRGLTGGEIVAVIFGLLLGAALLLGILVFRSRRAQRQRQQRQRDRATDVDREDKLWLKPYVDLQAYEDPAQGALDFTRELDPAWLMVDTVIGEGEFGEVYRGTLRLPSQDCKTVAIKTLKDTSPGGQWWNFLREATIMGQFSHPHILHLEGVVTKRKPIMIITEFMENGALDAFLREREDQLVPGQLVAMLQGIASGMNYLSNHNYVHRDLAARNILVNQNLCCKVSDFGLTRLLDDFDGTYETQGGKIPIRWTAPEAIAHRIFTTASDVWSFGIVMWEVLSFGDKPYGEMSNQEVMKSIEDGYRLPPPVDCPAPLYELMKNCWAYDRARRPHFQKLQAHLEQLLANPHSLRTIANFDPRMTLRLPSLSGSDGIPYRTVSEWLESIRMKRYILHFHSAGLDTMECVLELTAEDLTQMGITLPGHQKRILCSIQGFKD
# Chain of human Matrix Metalloproteinase-9 (MMP9), MMP9 (gene 4318) (P14780 whole entry, looked up): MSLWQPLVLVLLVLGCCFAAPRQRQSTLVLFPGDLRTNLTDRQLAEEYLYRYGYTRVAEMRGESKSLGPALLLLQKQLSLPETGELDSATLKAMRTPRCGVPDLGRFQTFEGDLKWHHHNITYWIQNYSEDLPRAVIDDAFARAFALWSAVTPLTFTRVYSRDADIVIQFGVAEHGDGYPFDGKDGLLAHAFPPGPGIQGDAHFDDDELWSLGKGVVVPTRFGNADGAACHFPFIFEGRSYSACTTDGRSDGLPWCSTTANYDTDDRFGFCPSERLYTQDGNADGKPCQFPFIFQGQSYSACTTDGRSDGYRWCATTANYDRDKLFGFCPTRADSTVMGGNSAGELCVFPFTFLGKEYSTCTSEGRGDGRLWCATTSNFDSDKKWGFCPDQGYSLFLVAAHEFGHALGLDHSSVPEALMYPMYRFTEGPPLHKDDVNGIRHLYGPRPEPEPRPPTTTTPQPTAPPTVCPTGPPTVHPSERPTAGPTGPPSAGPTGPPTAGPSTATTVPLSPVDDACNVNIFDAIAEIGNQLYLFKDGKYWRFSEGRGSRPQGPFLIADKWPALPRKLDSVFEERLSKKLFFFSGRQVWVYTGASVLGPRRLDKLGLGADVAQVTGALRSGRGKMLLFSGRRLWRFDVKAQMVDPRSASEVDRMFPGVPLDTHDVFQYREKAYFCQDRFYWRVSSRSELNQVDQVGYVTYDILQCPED
# Chain of human Phosphoinositide 3-kinase alpha (PI3Ka), PIK3CA (gene 5290) (P42336 whole entry, looked up): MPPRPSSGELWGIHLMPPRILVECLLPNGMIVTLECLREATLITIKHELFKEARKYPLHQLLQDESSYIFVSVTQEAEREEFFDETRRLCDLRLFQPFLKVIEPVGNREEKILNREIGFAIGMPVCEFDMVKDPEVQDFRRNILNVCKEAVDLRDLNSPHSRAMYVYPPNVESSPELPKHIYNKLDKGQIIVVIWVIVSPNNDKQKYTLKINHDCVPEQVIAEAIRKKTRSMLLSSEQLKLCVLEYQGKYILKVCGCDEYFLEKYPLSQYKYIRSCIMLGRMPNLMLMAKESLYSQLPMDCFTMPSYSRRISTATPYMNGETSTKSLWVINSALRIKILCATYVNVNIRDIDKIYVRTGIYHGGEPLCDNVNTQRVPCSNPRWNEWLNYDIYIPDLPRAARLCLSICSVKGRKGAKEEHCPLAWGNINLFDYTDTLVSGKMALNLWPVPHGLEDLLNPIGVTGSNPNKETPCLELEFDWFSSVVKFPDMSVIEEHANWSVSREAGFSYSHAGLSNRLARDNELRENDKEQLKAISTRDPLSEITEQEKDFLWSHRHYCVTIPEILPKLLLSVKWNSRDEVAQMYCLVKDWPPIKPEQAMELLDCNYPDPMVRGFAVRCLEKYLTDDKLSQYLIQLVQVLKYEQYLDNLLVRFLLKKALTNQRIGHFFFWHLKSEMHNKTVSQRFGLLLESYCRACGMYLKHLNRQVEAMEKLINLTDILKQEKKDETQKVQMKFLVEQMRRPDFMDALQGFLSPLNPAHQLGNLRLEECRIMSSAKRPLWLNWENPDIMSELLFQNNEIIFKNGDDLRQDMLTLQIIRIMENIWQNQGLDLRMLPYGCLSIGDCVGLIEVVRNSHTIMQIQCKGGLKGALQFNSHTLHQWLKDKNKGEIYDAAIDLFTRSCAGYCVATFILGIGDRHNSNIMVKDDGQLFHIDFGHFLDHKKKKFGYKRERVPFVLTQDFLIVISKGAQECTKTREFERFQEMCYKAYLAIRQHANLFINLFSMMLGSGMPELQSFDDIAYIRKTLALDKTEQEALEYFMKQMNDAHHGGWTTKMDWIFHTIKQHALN
# Chain of Cytochrome P450 3A4 (Homo sapiens) (P08684 whole entry, looked up): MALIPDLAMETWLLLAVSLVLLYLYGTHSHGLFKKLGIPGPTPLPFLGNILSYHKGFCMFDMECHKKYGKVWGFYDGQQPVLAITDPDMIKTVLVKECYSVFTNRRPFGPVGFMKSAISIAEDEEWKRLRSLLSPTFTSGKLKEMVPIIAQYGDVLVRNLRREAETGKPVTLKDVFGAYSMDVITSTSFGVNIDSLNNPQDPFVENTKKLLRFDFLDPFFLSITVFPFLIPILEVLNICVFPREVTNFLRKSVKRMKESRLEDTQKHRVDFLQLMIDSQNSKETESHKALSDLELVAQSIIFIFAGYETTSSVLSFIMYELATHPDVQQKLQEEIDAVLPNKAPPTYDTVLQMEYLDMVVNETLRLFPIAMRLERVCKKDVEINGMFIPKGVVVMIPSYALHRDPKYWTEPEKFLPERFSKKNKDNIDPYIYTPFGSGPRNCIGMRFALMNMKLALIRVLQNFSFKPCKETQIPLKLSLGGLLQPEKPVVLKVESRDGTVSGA
compound,measurement,setting,value
Nc1cc([N+](=O)[O-])ccc1O,outcome,[1],inactive
same,outcome,[2],inactive
same,outcome,[3],inactive
same,outcome,[4],inactive
C=CCOC(=O)CCC1CCCCC1,outcome,[1],inactive
same,outcome,[2],inactive
same,outcome,[3],inactive
same,outcome,[4],inactive
O=C(O)C[C@H](O)C[C@H](O)/C=C/c1c(C2CC2)nc2ccccc2c1-c1ccc(F)cc1,AC50,[1],0.00197 µM (active)
same,outcome,[2],inactive
same,outcome,[3],inactive
same,AC50,[4],0.104 µM (active)
CC(=O)[C@H]1CC[C@H]2[C@@H]3CC=C4C[C@@H](O)CC[C@]4(C)[C@H]3CC[C@]12C,outcome,[1],inactive
same,outcome,[2],inactive
same,AC50,[3],6.25 µM (active) and 7.57 µM (active)
same,outcome,[5],inactive
same,outcome,[4],inactive
CN(CCOc1ccc(CC2SC(=O)NC2=O)cc1)c1ccccn1 (stereo not given),AC50,[1],20 µM (active)
same,outcome,[2],inactive
same,outcome,[3],inactive
same,outcome,[4],inactive
CCC(=O)OCc1ccccc1,outcome,[1],inactive
same,outcome,[2],inactive
same,outcome,[3],inactive
same,outcome,[4],inactive
Cc1ccc(O)c(C(C)(C)C)c1,AC50,[1],37.5 µM (active)
same,AC50,[2],38.1 µM (active)
same,AC50,[3],35.8 µM (active)
same,AC50,[4],31.9 µM (active)
CC[Si](OC(C)=O)(OC(C)=O)OC(C)=O,outcome,[1],inactive
same,outcome,[2],inactive
same,outcome,[3],inactive
same,outcome,[6],inactive
same,outcome,[4],inactive
c1ccc2sc(SN(C3CCCCC3)C3CCCCC3)nc2c1,outcome,[1],inactive
same,outcome,[2],inactive
same,AC50,[3],5.28 µM (active)
same,AC50,[5],3.23 µM (active)
same,AC50,[4],11.4 µM (active)
same,outcome,[7],inactive
COc1cc(C=O)ccc1OC(=O)C(C)C,outcome,[1],inactive
same,outcome,[2],inactive
same,outcome,[3],inactive
same,outcome,[5],inactive
same,outcome,[4],inactive
Clc1ccc(Cl)c(Cl)c1Cl,AC50,[8],6.22 µM (active)
CCO[Si](CCCS)(OCC)OCC,outcome,[9],inactive
same,AC50,[8],1.65 µM (active)
same,AC50,[10],32.1 µM (active)
same,outcome,[11],inactive
COC(=O)c1ccc(C)cc1,outcome,[1],inactive
same,outcome,[2],inactive
same,outcome,[3],inactive
same,outcome,[4],inactive
same,outcome,[12],inactive
same,outcome,[11],inactive
OCC(CO)(CO)COCC(CO)(CO)CO,outcome,[9],inactive
same,AC50,[10],23.1 µM (active)
c1ccc2c(c1)c1cccc3ccc4cccc2c4c31,outcome,[1],inactive
same,outcome,[2],inactive
same,outcome,[3],inactive
same,outcome,[4],inactive
same,outcome,[10],inactive
COc1cc2ncnc(Nc3cccc(Cl)c3)c2cc1OC,outcome,[9],inactive
same,AC50,[10],2.52 µM (active)
O=C(O)c1ccc([N+](=O)[O-])cc1,outcome,[1],inactive
same,outcome,[2],inactive
same,outcome,[3],inactive
same,outcome,[4],inactive
same,outcome,[13],inactive
CC(=O)O[C@]1(C(C)=O)CC[C@H]2[C@@H]3C[C@H](C)C4=CC(=O)CC[C@]4(C)[C@H]3CC[C@@]21C,outcome,[1],inactive
same,outcome,[2],inactive
same,outcome,[3],inactive
same,outcome,[4],inactive
same,AC50,[14],0.119 µM (active)
same,AC50,[15],0.00997 µM (active)
same,AC50,[7],2.5 µM (active)
same,outcome,[8],inactive
CC1(C)[C@H]2CC[C@]1(C)[C@H](O)C2,outcome,[15],inactive
same,outcome,[9],inactive

# — PubChem BioAssay (EPA / NIEHS)
